# According to ChEMBL document CHEMBL1961873, “Compounds: GSK PKIS; Assays: Nanosyn kinase panel” (2012):
# Several values for one entry are separate records, joined by “and”; a condition that tells them apart may be missing. Equal values may be shown once.
# Columns and labels:
# [1] = molecular target: Platelet-derived growth factor receptor beta (Homo sapiens) (UniProt P09619); details: at 1 µM;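 further: each value is a mean percent inhibition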
# [2] = molecular target: Tyrosine-protein kinase FRK (Homo sapiens) (UniProt P42685); details: at 0.1 µM
# [3] = molecular target: Tyrosine-protein kinase FRK (Homo sapiens) (UniProt P42685); details: at 1 µM
# [4] = molecular target: Protein-tyrosine kinase 2-beta (Homo sapiens) (UniProt Q14289); details: at 0.1 µM
# [5] = molecular target: Protein-tyrosine kinase 2-beta (Homo sapiens) (UniProt Q14289); details: at 1 µM
# [6] = molecular target: Proto-oncogene tyrosine-protein kinase receptor Ret (Homo sapiens) (UniProt P07949); details: at 0.1 µM
# [7] = molecular target: Proto-oncogene tyrosine-protein kinase receptor Ret (Homo sapiens) (UniProt P07949); details: at 1 µM
# [8] = system: Proto-oncogene tyrosine-protein kinase receptor Ret (Homo sapiens), P07949 [V804L]; details: at 0.1 µM
# [9] = system: Proto-oncogene tyrosine-protein kinase receptor Ret (Homo sapiens), P07949 [V804L]; details: at 1 µM
# [10] = system: Proto-oncogene tyrosine-protein kinase receptor Ret (Homo sapiens), P07949 [Y791F]; details: at 0.1 µM
# Chain of Proto-oncogene tyrosine-protein kinase receptor Ret (Homo sapiens), P07949 [Y791F] (P07949 whole entry Y791F): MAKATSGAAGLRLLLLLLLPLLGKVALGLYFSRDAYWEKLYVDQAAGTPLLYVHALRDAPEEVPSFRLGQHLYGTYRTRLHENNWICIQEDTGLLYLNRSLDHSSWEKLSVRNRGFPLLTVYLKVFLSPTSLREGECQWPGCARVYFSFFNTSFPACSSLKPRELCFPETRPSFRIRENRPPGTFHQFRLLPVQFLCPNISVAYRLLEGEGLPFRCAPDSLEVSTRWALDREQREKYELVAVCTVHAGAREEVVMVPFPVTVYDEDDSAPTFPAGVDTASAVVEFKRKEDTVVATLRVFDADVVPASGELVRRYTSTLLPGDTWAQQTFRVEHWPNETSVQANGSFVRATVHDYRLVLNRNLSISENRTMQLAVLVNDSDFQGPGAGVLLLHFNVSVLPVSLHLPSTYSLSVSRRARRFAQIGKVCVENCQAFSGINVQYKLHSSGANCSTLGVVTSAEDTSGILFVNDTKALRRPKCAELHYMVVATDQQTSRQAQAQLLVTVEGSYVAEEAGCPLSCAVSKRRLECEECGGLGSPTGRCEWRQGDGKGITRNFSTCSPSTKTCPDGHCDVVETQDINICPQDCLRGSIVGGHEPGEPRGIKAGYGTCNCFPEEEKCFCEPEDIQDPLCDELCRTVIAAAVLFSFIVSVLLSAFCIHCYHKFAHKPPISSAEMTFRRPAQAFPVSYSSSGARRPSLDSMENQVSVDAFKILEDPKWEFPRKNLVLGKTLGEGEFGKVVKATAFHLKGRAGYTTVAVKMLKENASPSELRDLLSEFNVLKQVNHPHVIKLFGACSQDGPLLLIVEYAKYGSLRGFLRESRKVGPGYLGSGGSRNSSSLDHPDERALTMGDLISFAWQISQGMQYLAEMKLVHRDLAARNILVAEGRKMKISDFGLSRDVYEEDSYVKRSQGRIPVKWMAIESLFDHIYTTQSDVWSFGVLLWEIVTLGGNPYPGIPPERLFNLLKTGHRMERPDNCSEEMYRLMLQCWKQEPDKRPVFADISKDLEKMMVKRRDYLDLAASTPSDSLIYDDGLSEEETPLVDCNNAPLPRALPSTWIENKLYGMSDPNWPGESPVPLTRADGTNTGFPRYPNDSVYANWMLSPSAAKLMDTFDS
# Chain of Proto-oncogene tyrosine-protein kinase receptor Ret (Homo sapiens) (P07949 whole entry): as the sequence (P07949 whole entry Y791F) above, with F791Y counted along it
# Chain of Platelet-derived growth factor receptor beta (Homo sapiens) (P09619 whole entry): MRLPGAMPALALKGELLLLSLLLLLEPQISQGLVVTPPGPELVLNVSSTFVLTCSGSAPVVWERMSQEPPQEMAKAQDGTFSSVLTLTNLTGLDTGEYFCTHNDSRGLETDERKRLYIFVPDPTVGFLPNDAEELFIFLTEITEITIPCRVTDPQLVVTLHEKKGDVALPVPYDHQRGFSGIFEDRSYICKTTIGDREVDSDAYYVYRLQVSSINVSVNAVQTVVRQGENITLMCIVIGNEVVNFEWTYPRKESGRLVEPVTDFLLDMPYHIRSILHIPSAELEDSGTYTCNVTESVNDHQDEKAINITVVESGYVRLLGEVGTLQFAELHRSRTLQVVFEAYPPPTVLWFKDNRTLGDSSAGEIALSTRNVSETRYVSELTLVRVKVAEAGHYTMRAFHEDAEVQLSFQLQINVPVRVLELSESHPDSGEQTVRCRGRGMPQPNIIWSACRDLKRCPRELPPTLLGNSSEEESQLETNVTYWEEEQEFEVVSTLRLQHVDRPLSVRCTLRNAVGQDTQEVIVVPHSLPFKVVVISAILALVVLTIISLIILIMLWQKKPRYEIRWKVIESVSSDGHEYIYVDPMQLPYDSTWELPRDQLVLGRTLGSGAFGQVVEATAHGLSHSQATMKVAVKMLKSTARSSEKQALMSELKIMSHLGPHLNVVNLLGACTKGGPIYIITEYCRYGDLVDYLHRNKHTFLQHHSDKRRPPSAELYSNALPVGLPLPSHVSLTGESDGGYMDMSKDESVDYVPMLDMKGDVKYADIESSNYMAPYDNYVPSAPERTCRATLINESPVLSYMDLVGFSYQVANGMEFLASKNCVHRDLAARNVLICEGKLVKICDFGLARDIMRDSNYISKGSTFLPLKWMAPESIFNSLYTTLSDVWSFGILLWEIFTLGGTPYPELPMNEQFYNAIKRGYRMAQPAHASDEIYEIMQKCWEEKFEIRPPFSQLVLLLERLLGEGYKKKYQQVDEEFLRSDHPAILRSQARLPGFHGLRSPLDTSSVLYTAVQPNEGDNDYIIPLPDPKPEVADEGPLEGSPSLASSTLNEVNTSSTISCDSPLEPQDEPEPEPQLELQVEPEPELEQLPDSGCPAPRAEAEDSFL
# Chain of Protein-tyrosine kinase 2-beta (Homo sapiens) (Q14289 whole entry, looked up): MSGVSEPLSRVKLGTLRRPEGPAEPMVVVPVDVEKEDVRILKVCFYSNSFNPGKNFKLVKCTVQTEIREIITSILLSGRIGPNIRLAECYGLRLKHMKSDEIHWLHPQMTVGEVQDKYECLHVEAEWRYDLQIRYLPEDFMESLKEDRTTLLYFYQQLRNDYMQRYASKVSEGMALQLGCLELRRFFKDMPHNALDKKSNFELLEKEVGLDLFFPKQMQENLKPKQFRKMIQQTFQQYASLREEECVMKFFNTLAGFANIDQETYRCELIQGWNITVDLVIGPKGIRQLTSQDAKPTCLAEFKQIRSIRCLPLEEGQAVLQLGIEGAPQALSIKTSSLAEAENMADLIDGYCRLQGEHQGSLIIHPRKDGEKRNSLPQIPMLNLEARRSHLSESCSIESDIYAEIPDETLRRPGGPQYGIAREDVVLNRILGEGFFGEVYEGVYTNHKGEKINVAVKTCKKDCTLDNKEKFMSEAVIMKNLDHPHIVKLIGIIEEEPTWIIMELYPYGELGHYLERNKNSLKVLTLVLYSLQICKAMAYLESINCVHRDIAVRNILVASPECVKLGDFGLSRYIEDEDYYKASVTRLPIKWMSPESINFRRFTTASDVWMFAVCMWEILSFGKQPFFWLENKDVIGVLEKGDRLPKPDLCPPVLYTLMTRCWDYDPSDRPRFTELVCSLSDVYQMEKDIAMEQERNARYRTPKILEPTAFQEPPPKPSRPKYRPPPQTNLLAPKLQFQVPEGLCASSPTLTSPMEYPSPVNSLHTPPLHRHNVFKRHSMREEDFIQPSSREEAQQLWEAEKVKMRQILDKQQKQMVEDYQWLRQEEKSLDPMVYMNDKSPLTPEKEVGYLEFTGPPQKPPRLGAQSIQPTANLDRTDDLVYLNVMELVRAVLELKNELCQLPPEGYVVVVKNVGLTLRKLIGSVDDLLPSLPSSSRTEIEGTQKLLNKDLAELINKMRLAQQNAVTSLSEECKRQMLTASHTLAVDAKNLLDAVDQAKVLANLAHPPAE
# Chain of Tyrosine-protein kinase FRK (Homo sapiens) (P42685 whole entry): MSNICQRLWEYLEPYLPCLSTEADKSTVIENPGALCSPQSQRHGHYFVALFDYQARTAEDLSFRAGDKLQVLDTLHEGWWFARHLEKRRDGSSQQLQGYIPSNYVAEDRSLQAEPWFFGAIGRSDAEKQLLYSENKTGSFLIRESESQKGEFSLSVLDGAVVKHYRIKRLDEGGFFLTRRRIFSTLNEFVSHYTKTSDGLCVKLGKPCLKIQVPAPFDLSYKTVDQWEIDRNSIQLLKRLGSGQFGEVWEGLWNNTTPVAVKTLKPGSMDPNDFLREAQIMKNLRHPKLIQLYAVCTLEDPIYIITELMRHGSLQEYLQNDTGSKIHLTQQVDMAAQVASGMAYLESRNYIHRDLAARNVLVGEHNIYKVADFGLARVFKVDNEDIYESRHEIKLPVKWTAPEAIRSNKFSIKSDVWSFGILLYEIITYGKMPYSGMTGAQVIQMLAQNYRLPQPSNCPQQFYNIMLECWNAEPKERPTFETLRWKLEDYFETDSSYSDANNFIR
# Chain of Proto-oncogene tyrosine-protein kinase receptor Ret (Homo sapiens), P07949 [V804L] (P07949 whole entry V804L): as the sequence (P07949 whole entry Y791F) above, with F791Y, V804L counted along it
SMILES,inhibition [1],inhibition [2],inhibition [3],inhibition [4],inhibition [5],inhibition [6],inhibition [7],inhibition [8],inhibition [9],inhibition [10]
CS(=O)(=O)Nc1ccc(-c2ccc3c(NC(=O)C4CC4)n[nH]c3c2)cc1,8.42%,1.21%,1.03%,9.87%,8.59%,3.92%,6.93%,4.24%,8.77%,6.88%
O=C(Nc1n[nH]c2nnc(-c3cccnc3)cc12)C1CC1,4.59%,-0.62%,-0.08%,1.2%,1.77%,-1.02%,1.55%,0.89%,1.74%,1.5%
CS(=O)(=O)CCNCc1ccc(-c2ccc3ncnc(Nc4ccc(OCc5ccccc5)cc4)c3c2)o1,4.72%,0.38%,0.96%,7.76%,6.51%,2.99%,9.8%,3.01%,11.9%,3.34%
Cn1c(-c2nonc2N)nc2cnccc21,6.81%,0.98%,1.06%,8.49%,4.49%,2.99%,4.58%,2.88%,1.31%,3.98%
c1cnn2ncc(-c3ccnc(NCCCN4CCOCC4)n3)c2c1,4.61%,0.16%,0.39%,9.94%,6.44%,4.78%,0.87%,2.98%,2.2%,6.04%
CN(c1ccc(NC(=O)NCCN2CCOCC2)cc1)c1ccnc(Nc2ccc(CS(C)(=O)=O)cc2)n1,77.1%,1.69%,0.89%,11.2%,57.8%,16.5%,58.5%,13.2%,48.9%,29.1%
CC1=C(C(=O)Nc2ccc3[nH]nc(C)c3c2)C(c2ccc(C(F)(F)F)cc2)CC(=O)N1 (stereo not drawn),12.2%,1.26%,6.47%,10.8%,5.14%,7.82%,44.2%,12.2%,42.2%,10.5%
O=C(O[C@H]1CN[C@H](C#Cc2cc3ncnc(Nc4ccc5c(cnn5Cc5ccccc5)c4)c3s2)C1)N1CCOCC1,6.66%,0.07%,-1.26%,1.18%,-1.26%,2.44%,4.66%,2.83%,4.7%,2.45%
NC(=O)c1ccc2c(-c3ccnc(NCCCO)n3)c(-c3ccc(F)cc3)nn2c1,18.2%,4.1%,3.97%,17.1%,12.2%,5.55%,16.6%,1.73%,4.71%,6.62%
Cc1cc(O)cc(C)c1/C=C/c1cncc(C(=O)OC(C)(C)C)c1,43.3%,3.51%,20.1%,13.2%,7.22%,5.39%,7.34%,3.42%,11.6%,4.05%
N#Cc1ccc2c(-c3ccnc(NC4CC4)n3)c(-c3ccc(F)cc3)nn2c1,16.8%,1.44%,0.3%,-1.69%,0.44%,5.41%,8.1%,3.66%,2.65%,4.65%
Nc1ncnc2occ(-c3ccc(NC(=O)Nc4cc(C(F)(F)F)ccc4F)cc3)c12,86.7% and 81.4%,2.63% and 2.3%,19.1% and 11.8%,4.45% and -2.3%,,85.3% and 84.5%,90.7% and 88.5%,68.3% and 62.2%,84.7% and 81.1%,79.2% and 72.6%
O=C(O[C@H]1CN[C@H](C#Cc2cc3ncnc(Nc4ccc5c(ccn5Cc5cc(F)ccc5F)c4)c3s2)C1)N1CCOCC1,7.68%,3.08%,2.35%,13.2%,5.45%,2.76%,4.91%,2.75%,4.26%,1.9%
NS(=O)(=O)c1ccc(N/N=C2\C(=O)Nc3cccc(CCc4ccncc4)c32)cc1,58.5%,-0.74%,-0.31%,4.23%,20.1%,21.6%,43.4%,38.5%,43.6%,18.8%
COc1ccc(-c2nn3ncccc3c2-c2ccnc(Nc3ccc(F)c(F)c3)n2)cc1,15.3%,0.7%,2.26%,6.54%,17.9%,4.85%,18.1%,16.2%,15.8%,9.34%
Nc1nonc1-c1nc2cnccc2n1C1CC1,26.9% and 22.4%,3.06% and 1.01%,1.87% and 3.49%,9.52% and 11.2%,8.23% and 11.7%,4.13% and 4.16%,10.6% and 0.77%,4.79% and 3.57%,9.45% and 6.56%,6.44% and 5.27%

SMILES,inhibition [1],inhibition [2],inhibition [3],inhibition [4],inhibition [5],inhibition [6],inhibition [7],inhibition [8],inhibition [9],inhibition [10]
COc1cccc(-n2ncc3c(N/N=C/c4ccc(C(=O)NCCN(C)C)cc4)ncnc32)c1,77.6%,3.91%,12.2%,5.72%,12.1%,22.4%,66.9%,12.7%,50.4%,37.3%
CN1CCC(C(=O)Nc2n[nH]c3nc(-c4ccc(O)cc4)c(Br)cc23)CC1,22.6% and 17.3%,1.77% and -0.83%,2.31% and 3.98%,10.8% and -4.15%,12.9% and 6.02%,7.08% and 5.43%,9.97% and 0.25%,4.68% and 1.68%,,4.94% and 4.6%
COc1cc(N2CCN(C(C)C)CC2)ccc1Nc1nc(Nc2cccc(F)c2C(=O)O)c2cc[nH]c2n1,6.82%,4.04%,4.07%,90.6%,96.4%,4.88%,5.6%,3.85%,12.1%,4.5%
NS(=O)(=O)c1ccc(N/N=C2\C(=O)Nc3ccc(C(=O)NCc4ccncc4)cc32)cc1,85.3%,1.15%,0.41%,3.79%,8.61%,11.1%,49.3%,31.4%,75.2%,10.6%
CN(C)CCNC(=O)Nc1ccc(N(C)c2ccnc(Nc3ccc(CS(C)(=O)=O)cc3)n2)cc1,66.8%,0.22%,0.97%,18.4%,58.6%,7.81%,14.9%,4.98%,13.9%,9.9%
CCS(=O)(=O)c1ccc(OC)c(Nc2ncc(-c3cccc(C(C)=O)c3)o2)c1,84.3%,3.25%,14.2%,5.43%,8.24%,7.26%,33.6%,5.03%,28.8%,6.91%
CN1CCN(Cc2ccc(-c3cc4ncnc(Nc5ccc(OCc6cccc(F)c6)c(Cl)c5)c4s3)o2)CC1,6.41% and 13%,2.16% and 3.11%,3.13% and 4.91%,8.63% and 10.6%,8.03% and 19.6%,6.83% and 5.69%,13.4% and 14.8%,3.67% and 4.61%,5.81% and 10.9%,4.88% and 3.59%
CC(C)c1ccc(-c2cc(-c3c[nH]nc3-c3ccccn3)ccn2)cc1,11.4%,-0.8%,-0.88%,1.78%,3.36%,2.14%,5.62%,3.27%,2.58%,5.08%
COc1cc(Nc2ncc(-c3ccccc3)o2)cc(OC)c1,62.9%,0.8%,4.62%,6.76%,9.54%,7.16%,8.97%,4.73%,11.9%,8.14%
CCCNc1cccc(-n2ncc3c(N/N=C/c4ccncc4)ncnc32)c1,78.8%,0.57%,3.14%,2.47%,12.2%,15%,54.7%,7.89%,40.7%,16.4%
CCS(=O)(=O)c1ccc(OC)c(Nc2ncc(-c3cccc(F)c3)o2)c1,83.5%,10.5%,46.4%,11%,22.9%,13.5%,56.6%,7.78%,33.8%,15.9%
CCn1c(-c2nonc2N)nc2cncc(C(=O)NCCNC)c21,12.4%,3.22%,3.52%,4.6%,8.62%,6.45%,7.16%,4.21%,17.1%,7.45%
Cc1cc(O)cc(C)c1/C=C/c1cncc(C(N)=O)c1,42%,2.65%,14.2%,8.94%,8.75%,3.99%,8.88%,0.84%,4.4%,3.94%
COc1cc2c(cc1Nc1nc(Nc3cccc(F)c3C(N)=O)c3cc[nH]c3n1)N(C(=O)CN1CCN(C(C)C)CC1)CC2,5.17%,0.37%,1.24%,57.7%,93.4%,1.04%,5.75%,1.85%,7.87%,1.11%
FC(F)(F)CNc1nccc(-c2cnn3ncccc23)n1,3.09%,1.82%,1.72%,-0.29%,2.94%,3.97%,2.84%,1.22%,3.68%,1.04%
